Compounds without any hit were thinned out: in the full panel of roughly 79,000, 15% have a hit. Calls of active or inactive are those of the source. No stated cut-off is given here; in the data, active means growth inhibition above about 70%; inactive means the rest.
Tests used:
[1] = NCI Yeast Anticancer Drug Screen. Data for the rad50 strain (AID 155);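 further: 0% = growth of vehicle-only cultures of the same strain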; details: S. cerevisiae rad50 strain growth inhibition; at 50.0 µM; active compounds read high
Outline: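 Cells are treated with compound, grown, and their growth is then scored against vehicle-only cultures of the same repair-deficient yeast strain.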

[2] = NCI Yeast Anticancer Drug Screen. Data for the mec2-1 strain (AID 157); details: S. cerevisiae mec2-1 strain, at 50.0 µM, active compounds read high
Outline: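 Mutant yeast (mec2-1) grown with compound; growth inhibition relative to vehicle control reported.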

[3] = NCI Yeast Anticancer Drug Screen. Data for the sgs1 mgt1 strain (AID 161);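 further: 0% = growth of cultures given vehicle only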; details: S. cerevisiae sgs1 mgt1 strain, at 50.0 µM, active compounds read high
Outline: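 Growth of a repair-deficient yeast mutant was monitored after compound treatment and expressed as inhibition relative to vehicle-treated cultures.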

[4] = NCI Yeast Anticancer Drug Screen. Data for the cln2 rad14 strain (AID 165);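 further: 0% = growth equal to vehicle treated cultures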; details: S. cerevisiae cln2 rad14 strain, at 50.0 µM, active compounds read high
Outline: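 Readout is yeast growth inhibition versus vehicle-treated controls, using a strain with cln2 and rad14 alterations exposed to compound.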

[5] = NCI Yeast Anticancer Drug Screen. Data for the bub3 strain (AID 167); details: S. cerevisiae bub3 mutant strain, at 50.0 µM, active compounds read high
Outline: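 Part of a panel of yeast mutants defective in DNA damage repair or cell cycle regulation. Each strain is grown with compound, and inhibition is calculated relative to solvent-treated cultures.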

[6] = NCI Yeast Anticancer Drug Screen. Data for the mlh1 rad18 strain (AID 175); details: S. cerevisiae mlh1 rad18 strain growth inhibition; at 50.0 µM; active compounds read high
Outline: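 Genetically defined yeast (DNA repair-deficient) exposed to compounds; growth inhibition determined relative to vehicle.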

Measured: growth inhibition

c1ccc2cc3c(cc2c1)[nH]c1ccccc13
inactive: [1] -10.7% | [2] -26.4% | [3] -0.85% | [4] -3.1% | [5] -25.4% | [6] 14.8%

CC(=O)Nc1cc(Cl)cc2[nH]c(C)nc12
inactive: [1] 17.1% | [2] -3% | [3] -0.6% | [4] -0.25% | [5] 12.8% | [6] 37.4%

CC1=C(O)c2ccccc2C(=O)C1=O
inactive: [1] 25.4% | [2] 16.8% | [3] 40.3% | [4] 36.2% | [5] 12.8% | [6] 23.8%

COC(=O)C(=[N+]=[N-])C(=O)c1ccc([N+](=O)[O-])cc1
inactive: [1] 65.5% | [2] 23.9% | [3] 40.1% | [4] 41.8% | [5] 20.6% | [6] 42.3%

CC(C)CN1CC(=O)N2Cc3ccccc3CN2C(=O)C1
inactive: [1] -28.6% | [2] -10.2% | [3] -17.4% | [4] -4.95% | [5] -1.3% | [6] -2.5%

S=C(NCc1ccccc1)Nc1ncn[nH]1
inactive: [1] 5.1% | [2] 0.25% | [3] -5.8% | [4] -22.9% | [5] 3.55% | [6] 3.8%

C/C(=N/NC(N)=O)C1c2ccccc2Cc2ccccc21
inactive: [1] 18.1% | [2] -2.25% | [3] 4.85% | [4] -0.3% | [5] 16.9% | [6] -8.15%

CC1Cc2c(cc(N)nc2Br)NC1=O (stereo unspecified)
inactive: [1] -10.6% | [2] -6.05% | [3] 6.95% | [4] 19.2% | [5] 3.35% | [6] 10.1%

NC(=O)NCCCC1NC(=S)N(c2ccccc2)C1=O (stereo unspecified)
inactive: [1] -3.35% | [2] -4.35% | [3] -3.2% | [4] -2.95% | [5] 23.9% | [6] 34%

O=S1c2ccccc2S(=O)c2ccccc21 (stereo unspecified)
inactive: [1] -0.2% | [2] -6.25% | [3] 1.4% | [4] -0.55% | [5] 0.95% | [6] 1.15%

O=C1NC(=S)S/C1=C\c1c(Cl)cccc1Cl
inactive: [1] 56.9% | [2] 19% | [3] 61.1% | [4] 16.9% | [5] 27.9% | [6] 60.4%

c1ccc2c[n+](CCCC[n+]3ccc4ccccc4c3)ccc2c1
inactive: [1] 46.5% | [2] 17.1% | [3] 22.4% | [4] 12.4% | [5] 41.8% | [6] 44.8%

C[n+]1ccccc1CCC(=O)Nc1ccccc1
inactive: [1] -0.65% | [2] 14.9% | [3] 2.05% | [4] 0.05% | [5] 0.7% | [6] -17.9%

CC1=CC2C3C(=O)OC(=O)C3C1C(Cc1ccccc1)N2C (stereo unspecified)
inactive: [1] 14.5% | [2] -1.85% | [3] 10.6% | [4] 12.9% | [5] -6.55% | [6] 21.5%

O=C(NNC1=NCCCN1)c1ccco1
inactive: [1] 2.1% | [2] -0.75% | [3] 9.25% | [4] -22.2% | [5] 7.5% | [6] -3.85%

O=C(O)c1cscc1Cc1ccccc1
inactive: [1] 0.9% | [2] -2.25% | [3] -1.7% | [4] -21.1% | [5] -20.8% | [6] 5.45%

Cc1cc(C)nc(N(C)CCN2CCCCC2)c1
inactive: [1] -6.5% | [2] -3.1% | [3] 3.4% | [4] -25.1% | [5] 5.45% | [6] -5.85%

C/C(Cc1ccccc1)=N\NC(N)=S
inactive: [1] 13.3% | [2] 1.15% | [3] 27.6% | [4] -12.7% | [5] 8.5% | [6] 29.5%

C=C1C(=O)O[C@@H]2[C@H]3O[C@]3(C)CCC=C(C)CC[C@@H]12
inactive: [1] -2.7% | [2] -7.05% | [3] 2.15% | [4] 9.05% | [5] -11.8% | [6] -6.75%

COC(=O)/C(=C/Cl)NC(C)=O
inactive: [1] 3.2% | [2] -7.55% | [3] -4.8% | [4] -9.9% | [5] 8.7% | [6] 5.8%

O=C(c1ccccc1)C1C(C(=O)c2ccccc2)C(c2ccccc2)N(c2ccccc2)C1c1ccccc1 (stereo unspecified)
inactive: [1] 27.4% | [2] 17.8% | [3] -27.1% | [4] 18.9% | [5] -12.2% | [6] -75.2%

CC(NC(=O)C(C)NC(=O)C(N)CCP(C)(=O)O)C(=O)O (stereo unspecified)
inactive: [1] -20.6% | [2] -15% | [3] -15.2% | [4] -8.2% | [5] -12.2% | [6] -9.2%

CCOC(=O)CCC1(CCC(=O)OCC)c2ccccc2-c2ccccc21
inactive: [1] 3.65% | [2] 9% | [3] -1.85% | [4] -7.15% | [5] -3.75% | [6] 13%

CC1(C)COC(c2cc(Br)ccc2Br)=N1
inactive: [1] 4.9% | [2] -16.2% | [3] 7% | [4] 3.45% | [5] -3.3% | [6] 1.35%

CCCCNc1ccc2c(C)cc(=O)oc2c1
inactive: [1] -22.9% | [2] -30.6% | [3] -16.9% | [4] 0.7% | [5] -21.4% | [6] -17.4%

CCC1(C)CC(=O)N(C/C=C(\C)CCC(=O)O)C(=O)C1
inactive: [1] -3.35% | [2] 4.5% | [3] -0.45% | [4] -8.4% | [5] 7% | [6] -7.45%

CCCCCCCCCCCCCCCC(=O)OCC1OC(n2cc(F)c(=O)[nH]c2=O)C(NC(=O)N(CCCl)N=O)C(O)C1O (stereo unspecified)
inactive: [1] -16.1% | [2] -31.8% | [3] -16.6% | [4] -2.1% | [5] -24.4% | [6] -23.1%

Nc1cccc(N=[N+]([O-])c2cccc(N)c2)c1
inactive: [1] 18.9% | [2] 8.05% | [3] -10.5% | [4] -22.1% | [5] 12.2% | [6] 27.6%

O=c1c2ccccc2n2nnc3ccc(NCCNCCO)c1c32
inactive: [1] -15.1% | [2] 2.8% | [3] -0.7% | [4] 23.3% | [5] -0.45% | [6] -1.3%

CC(=O)Nc1ccc(-c2nnc(SCC(=O)Nc3cccc(C)c3)o2)cc1
inactive: [1] 5.2% | [2] 14.7% | [3] 32% | [4] 24% | [5] 9.7% | [6] -7.75%

CCCNCC(O)CNc1ccc(Cl)cc1 (stereo unspecified)
inactive: [1] 3.1% | [2] -7.15% | [3] 2.05% | [4] -9.4% | [5] -4.3% | [6] 5.65%

NC1=NC(=O)N(C2CC(O)C(COP(=O)(O)O)O2)C(I)C1 (stereo unspecified)
inactive: [1] 31.9% | [2] 0% | [3] 12.9% | [4] -28.6% | [5] -0.6% | [6] 13.2%

Cc1cc(C)c2c(=O)c3c(oc2c1)O[C@@](C)(CO)C[C@@H]3c1ccccc1
inactive: [1] 1.15% | [2] 11.2% | [3] 2.3% | [4] 6.05% | [5] 12% | [6] 5.2%

O=C(/C=C\c1ccc(Cl)cc1)OCCCCOC(=O)/C=C/c1ccc(Cl)cc1
inactive: [1] 27.1% | [2] 3.15% | [3] -4.45% | [4] 9.5% | [5] 2.9% | [6] 5.25%

O=C1c2ccccc2C(C2c3ccccc3C(=O)c3cc(Br)ccc32)c2ccc(Br)cc21 (stereo unspecified)
inactive: [1] 4.25% | [2] -35.1% | [3] -9.5% | [4] -48.9% | [5] -14.1% | [6] -18.2%

OC(c1ccccc1)C1CC2C=CC1C2 (stereo unspecified)
inactive: [1] 10.4% | [2] 3.9% | [3] 3.75% | [4] 3.05% | [5] -2.05% | [6] 2.6%

— PubChem BioAssay (NCI)
